Experimental data as given in the supplement of paper PMC3334620.
Whole data set: some 33,000 sequences, median “E-score (-0.5 to 0.5)” near -0.054, cut for the highest 2% near 0.39. The list comes from a sample in which the highest values are over-represented; it also holds similar and randomly drawn sequences.

Each sequence was assayed against Ylr278c (UniProt Q05854) (assay: PBM E-score (8-mer binding enrichment) (E-score (-0.5 to 0.5)); higher = stronger / more preferred TF binding). Details: protein concentration: 200 nM; construct: GST-DNA-binding domain.
Chain of UniProt Q05854 (Q05854 whole entry, the tested form may be a part): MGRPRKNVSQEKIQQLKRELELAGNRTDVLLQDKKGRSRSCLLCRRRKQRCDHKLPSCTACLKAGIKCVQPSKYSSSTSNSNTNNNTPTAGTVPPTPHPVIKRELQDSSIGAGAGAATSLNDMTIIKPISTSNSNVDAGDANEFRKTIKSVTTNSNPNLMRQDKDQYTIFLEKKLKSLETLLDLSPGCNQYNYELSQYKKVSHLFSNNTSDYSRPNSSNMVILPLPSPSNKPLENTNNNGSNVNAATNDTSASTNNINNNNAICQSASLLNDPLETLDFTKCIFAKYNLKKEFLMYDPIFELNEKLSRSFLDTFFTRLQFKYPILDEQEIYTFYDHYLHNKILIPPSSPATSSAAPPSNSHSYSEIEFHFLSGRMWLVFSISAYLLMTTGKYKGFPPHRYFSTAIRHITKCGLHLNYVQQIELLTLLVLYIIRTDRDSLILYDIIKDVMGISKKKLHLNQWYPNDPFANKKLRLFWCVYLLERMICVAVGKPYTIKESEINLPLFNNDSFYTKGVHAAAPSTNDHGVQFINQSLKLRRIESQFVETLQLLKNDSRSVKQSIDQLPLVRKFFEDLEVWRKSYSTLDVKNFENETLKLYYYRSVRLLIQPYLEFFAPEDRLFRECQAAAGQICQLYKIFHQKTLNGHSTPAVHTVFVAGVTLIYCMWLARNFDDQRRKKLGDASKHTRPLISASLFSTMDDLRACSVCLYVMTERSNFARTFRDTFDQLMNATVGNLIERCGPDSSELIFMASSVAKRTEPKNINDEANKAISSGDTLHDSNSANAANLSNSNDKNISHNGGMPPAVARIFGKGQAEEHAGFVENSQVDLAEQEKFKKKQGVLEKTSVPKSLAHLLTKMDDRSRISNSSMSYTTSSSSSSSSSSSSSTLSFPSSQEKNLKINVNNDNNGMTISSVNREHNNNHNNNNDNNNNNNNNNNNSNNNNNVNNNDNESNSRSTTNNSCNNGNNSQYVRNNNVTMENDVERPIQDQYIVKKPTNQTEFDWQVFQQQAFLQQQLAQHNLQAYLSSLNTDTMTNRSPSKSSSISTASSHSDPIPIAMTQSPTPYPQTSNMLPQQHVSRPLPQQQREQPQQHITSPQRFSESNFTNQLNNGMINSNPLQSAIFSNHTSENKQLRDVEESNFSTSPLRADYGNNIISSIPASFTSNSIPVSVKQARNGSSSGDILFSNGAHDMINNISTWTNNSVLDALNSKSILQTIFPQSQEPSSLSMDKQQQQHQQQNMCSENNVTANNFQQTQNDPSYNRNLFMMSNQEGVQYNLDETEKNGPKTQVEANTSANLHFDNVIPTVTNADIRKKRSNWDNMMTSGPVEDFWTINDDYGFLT
Summary of the method: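 GST-tagged yeast TFs (full-length or DNA-binding domain) were made by PURExpress in vitro transcription/translation and applied at about 100-200 nM to universal all-10-mer Agilent arrays. The arrays were made double-stranded by primer extension, on fresh or once-stripped slides. Bound protein was detected with fluorescent anti-GST, and scans were normalised with masliner. Each ungapped eight-base word, pooled with its reverse complement, received an E-score (modified Wilcoxon-Mann-Whitney statistic) from the Universal PBM Analysis Suite.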

| Sequence | PBM E-score |
| --- | --- |
| GTACTGCA | -0.0765 |
| CCCTAGTC | -0.368 |
| GAGCCTAC | 0.0364 |
| TATCCGCA | 0.271 |
| ACATTCAA | 0.0683 |
| AAAGCGAC | 0.031 |
| CTCCGTTA | 0.347 |
| GGCAGCGA | 0.0771 |
| AGGATGTC | -0.0871 |
| CCGGACTA | 0.458 |
| ACTCCTCA | -0.21 |
| GAAATGAC | -0.0184 |
| CACCTCCA | 0.0316 |
| AGTCAGTA | 0.00611 |
| CTCGGATA | 0.215 |
| CGACTCCG | 0.406 |
| ATGTCCGG | 0.468 |
| CGTGGGCA | -0.16 |
| GACGCGGC | 0.079 |
| ACGCAGAA | -0.0444 |
| CCGGGATC | 0.411 |
| CCCTCCGG | 0.388 |
| AAATATCT | 0.00279 |
| AAACCGGA | 0.438 |
| CTACGGCC | 0.123 |

| Sequence | PBM E-score |
| --- | --- |
| CAGATTAC | -0.0164 |
| CCGGCGGA | 0.456 |
| GTAGGGCA | -0.038 |
| CCCGGGAA | 0.348 |
| GACAGGGC | -0.0701 |
| ATCAAGGG | -0.1 |
| ACCATAGA | 0.00619 |
| CATCTCCC | 0.216 |
| ACCTCTGC | -0.209 |
| GCGTTCGA | -0.11 |
| CTCCGGCA | 0.469 |
| CTTTCGGA | 0.451 |
| GGTCGGAA | 0.338 |
| ATCCATTC | -0.0913 |
| AACCCGGC | 0.313 |
| ATACACAT | -0.212 |
| ACCGGCGA | 0.379 |
| GCCGAGGA | 0.197 |
| AACACTTG | -0.16 |
| AAATCTGT | -0.0526 |
| GTAAACAA | -0.0542 |
| GTCGTCGA | -0.121 |
| AAGTCCCT | -0.213 |
| AGACTAAT | -0.0793 |
| CCCGCCGG | 0.384 |

| Sequence | PBM E-score |
| --- | --- |
| GGCCCGCA | 0.188 |
| TCCACGGA | 0.406 |
| CCCCTTAC | -0.195 |
| ATACGGAG | 0.425 |
| ACGCGAAC | -0.00887 |
| GAGGTGAA | -0.0886 |
| ATGCCGCG | 0.304 |
| GCTGAACA | -0.153 |
| ACTCCGGG | 0.481 |
| ACCGCCCA | 0.154 |
| GCCGGCGA | 0.385 |
| AACGGAAT | 0.379 |
| AATTCTGT | -0.0602 |
| CGGGATTA | 0.406 |
| TTACGGAA | 0.283 |
| GACGGATA | 0.249 |
| GGCGCGGA | 0.352 |
| ATCCGTAG | 0.134 |
| CGTGCGGA | 0.279 |
| TCCGACGA | 0.397 |
| CACGCTCC | 0.129 |
| ATGGCTGG | -0.209 |
| CTCCCCGA | 0.268 |
| ATCCCGCC | 0.297 |
| GAAGCTAC | -0.144 |

| Sequence | PBM E-score |
| --- | --- |
| ATCCCGGA | 0.44 |
| TCGGGTCA | 0.232 |
| CGCGTGGC | -0.00486 |
| ATGCTAGC | 0.00697 |
| CTCCGCGC | 0.429 |
| CGGGACTC | 0.341 |
| CCGTTGAC | 0.0534 |
| TCCCGAAA | 0.238 |
| GGCGTGTA | -0.155 |
| AATCCGCA | 0.316 |
| ATCAGAGA | -0.213 |
| AAGGAGCA | -0.0618 |
| ACAGCAGC | -0.191 |
| TAGTCGGA | 0.414 |
| CCGAGTAG | 0.197 |
| CCATCGGG | 0.259 |
| GACTCGGA | 0.4 |
| GCCAACGA | -0.181 |
| GTCTACTA | -0.0894 |
| CCACGGAA | 0.34 |
| ATCCGAGC | 0.266 |
| ACCACTTA | -0.0492 |
| CCGATTCG | 0.267 |
| CGACGCAA | 0.114 |
| ATCTCCCA | 0.0776 |

| Sequence | PBM E-score |
| --- | --- |
| GTCCCGGA | 0.439 |
| GCGCCGGA | 0.432 |
| GCAACCAC | 0.00041 |
| AGCCGGCC | 0.324 |
| GCCCGGAA | 0.423 |
| AATAATAT | 0.23 |
| ATTTTCCC | 0.063 |
| GATGGCCA | -0.102 |
| CCTCCTGC | -0.182 |
| ACGGACTC | 0.304 |
| ATTATCCA | -0.155 |
| AGGGGTGC | -0.114 |
| CGTCTGGA | -0.166 |
| AGACTCCT | -0.224 |
| CAATTCCG | 0.465 |
| AAGTCCAT | -0.0494 |
| AATTCGGA | 0.449 |
| GACAGTCC | 0.0326 |
| GCGGATAA | 0.314 |
| GGTCCGCA | 0.278 |
| CTCCGCAA | 0.409 |
| CTTCCGCC | 0.343 |
| CATATGGC | -0.0951 |
| GGTCCGAC | 0.39 |
| GCTTTTGA | -0.0305 |

| Sequence | PBM E-score |
| --- | --- |
| AATTCAAT | -0.026 |
| TATATGCA | -0.245 |
| AGTGCGGA | 0.394 |
| ACGATCGG | 0.334 |
| AAGCCCGG | 0.416 |
| ATCCGGCG | 0.432 |
| AACGGATA | 0.292 |
| GTCCGCAC | 0.308 |
| ATCCCCGC | 0.393 |
| AGCTCCCG | 0.0891 |
| ACGACCCC | 0.0131 |
| ACCGGTAT | 0.277 |
| ACTCCTGG | -0.0351 |
| ATGAGGAG | -0.132 |
| GGGCCGGA | 0.418 |
| AATGGGCC | 0.0902 |
| AAATCTGA | -0.0879 |
| CCGGACCA | 0.369 |
| GAGGAGCC | -0.0931 |
| CACTACGG | 0.201 |
| TACCCGTA | -0.0475 |
| GGCTCGGA | 0.38 |
| AGGAGGAC | -0.294 |
| GTCGGAAC | 0.413 |
| CTCGGAGC | 0.431 |

| Sequence | PBM E-score |
| --- | --- |
| CGAATGTC | 0.101 |
| CAACCCCC | -0.0384 |
| AGGTCCCA | -0.224 |
| CGGAGGTA | 0.426 |
| CCCGGAGC | 0.452 |
| ATCCGACA | 0.382 |
| CCATCGGA | 0.415 |
| ATCCTCCC | 0.0358 |
| AGTTCGGA | 0.391 |
| GGCATCTA | -0.0448 |
| CGACTGAG | -0.181 |
| AAATTCCA | 0.115 |
| CTGCAACC | -0.27 |
| AACCGGCA | 0.215 |
| AGACGGAA | 0.238 |
| ATCAGAGC | -0.0306 |
| ATAGTGTA | -0.188 |
| AGGAATAC | -0.0793 |
| AAATCCCA | -0.101 |
| TATTGAAA | 0.0175 |
| GAAGTTAC | 0.0322 |
| CTGTCGGC | 0.35 |
| GGCCGGAC | 0.419 |
| GTTTCGGA | 0.4 |
| GAGGGTCC | 0.173 |

| Sequence | PBM E-score |
| --- | --- |
| AGACACCT | -0.185 |
| CAGCCGGG | 0.166 |
| AGCAATCA | -0.118 |
| TTCCGCAA | 0.298 |
| ATCGGACC | 0.412 |
| CCTCCTGA | -0.172 |
| ACTGCTCT | -0.15 |
| AGAACGGA | 0.256 |
| CCCTTTCG | 0.116 |
| CGGTTGCC | 0.109 |
| CCCCTCAG | -0.124 |
| CCGGACAA | 0.444 |
| ACAGGAGC | -0.0789 |
| ATAAGTTG | -0.0479 |
| CGCTAGGC | -0.0311 |
| AACTGCCA | -0.249 |
| ACGAGGAA | -0.0559 |
| AGTCAACC | -0.0996 |
| GGCCGGGA | 0.325 |
| CTGCGAAA | -0.0633 |
| CCGTCTCA | 0.0735 |
| GGGCATTA | -0.0729 |
| ACCGGAGC | 0.448 |
| ATCGCCGA | 0.373 |
| AACTCCTG | 0.152 |

| Sequence | PBM E-score |
| --- | --- |
| CTAGTTCC | 0.0969 |
| CCGCCCCC | 0.168 |
| CTCCGCGA | 0.403 |
| CCCCGAGC | 0.219 |
| CGGCCGTA | 0.225 |
| ATTATCCG | 0.393 |
| TACCGGTA | 0.246 |
| AAAATCCC | 0.263 |
| CCACCGGC | 0.295 |
| GGAGGTTA | 0.101 |
| CTTCGGTA | 0.0846 |
| GCCGGAGC | 0.452 |
| CCCCTCGC | -0.239 |
| GTCACGGA | 0.401 |
| AATGCGGT | 0.116 |
| GCGGCCGA | 0.188 |
| GAGCGGCA | 0.207 |
| GGTTCGAA | 0.0257 |
| GCGCGGGA | 0.248 |
